Consider 109 sequences from PubChem BioAssay AID1347426 (Functional Genomics Laboratory (NCATS/FGL), 2020).

Out of some 31,000 sequences screened, about 1,400 (4.5%) were called active.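 How the source made its calls: active means median seed-adjusted z-score above 1 or below -1; inactive means the rest.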 Shown is part of a subset that was picked to be rich in actives.

The assay in a line: Novel Modifiers of Survival Motor Neuron (SMN) Protein: Gene Identification via Genome-wide siRNA Screen.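 Further: luminescence tracks full-length SMN protein made from the SMN2 reporter.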 The following applies: HEK293T SMN2-luciferase reporter, siRNA knockdown, 72 h; actives lie on both sides. The method in brief:
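HEK293T cells stably expressing an SMN2 splicing/cDNA-luciferase reporter were reverse-transfected with a druggable-genome siRNA library and read by luminescence at 72 hours; hits defined by MAD score above 1.0 or below -1.0.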
For orientation: Reporter assays use an easily measured gene product as a stand-in for the process of interest.
As to GCGAUGAGGUGGACUUGUATT against ST3GAL1, the median seed-adjusted z-score was 0.255 (inactive).
For CGAUAAUCUGGGCUACAGATT against ADD1, the median seed-adjusted z-score was -0.0129 (inactive).
Take CCACGAUGUGGGAUAAUAATT against GALNAC4S-6ST: the median seed-adjusted z-score was 0.218 (inactive).
Take GGUGUCACCCUGUGAAUUUTT against MAP1S: the median seed-adjusted z-score is 0.0941 (inactive).
As for GAAUUGCUCCACCAGAUAATT against NAALAD2, the figure is -0.00068 (inactive); as for GCGGCAAGGGUUUCAAGCATT against FIZ1, 0.154 (inactive); as for AGCAGAAGAUGGUAGAUGATT against VIL1, 0.368 (inactive).
With GGUUGGAACUCGUUCCUCATT against NLGN4X, the median seed-adjusted z-score was -0.1 (inactive).
With GGAUAUGCAUGCAAUCAAATT against ADAM23, the median seed-adjusted z-score is -0.0279 (inactive).
With CCAUGGAUGAGACUCCGUATT against PPP1R10, the median seed-adjusted z-score was 1.41 (active).
The result for CCCAGGCUCGAAUCCCAUATT against PLD3 reads 0.066 (inactive).
Turning to GUGCAUCUCUUGACAAUUUTT against LIPI, the median seed-adjusted z-score was 0.65 (inactive).
As for CCUCAGAUCUGAUGUCCAATT against VPS4A, the figure is 0 (inactive); as for GGGUAUGAGAUAUGCGGUATT against TYW1, 0.201 (inactive).
Regarding GGUUAUGAACUUUGGAUAATT against GPR103, the median seed-adjusted z-score is 0 (inactive).
With GAACUAUGCUAUACCAGAATT against IQCH, the median seed-adjusted z-score is 0 (inactive).
As to CCAACAUGCUAAUCACCUATT against MAP3K12, the median seed-adjusted z-score is -0.6 (inactive).
The result for CGAGAGUUACUUACAAGAATT against RAN reads -3.09 (active); that for CUUUUGCCUGUAGCCCAUATT against GCS1, 0.819 (inactive).
Consider CACCAGGACCAGUUAAAAATT against MVD, for which the median seed-adjusted z-score was -0.561 (inactive).
As for AAUUCAAGCUAUGAAGAUATT against ACO2, the median seed-adjusted z-score is -1.57 (active).
As to GGAAAUGAGUGUCUGAACATT against CHMP6, the median seed-adjusted z-score was -1.81 (active).
Take GAAAUUGACAUGUUGGAUATT against ANXA4: the median seed-adjusted z-score is -0.0932 (inactive).
As for GCCUAUGACCUUCUACUUUTT against SLC31A1, the figure is 0 (inactive).
With CACCGGUGAGAUUCCCUAUTT against ZNF546, the median seed-adjusted z-score is 0.497 (inactive).
On to ACAGGAUUCCAGAAAUGGATT against REG1A, for which the median seed-adjusted z-score is 0.596 (inactive).
Consider CCUCUAACCUUAGAUGAAATT against GTF2E2, for which the median seed-adjusted z-score is -1.32 (active).
Turning to GGGUGAAUGCUAUUGAGUUTT against MKRN1, the median seed-adjusted z-score is -0.496 (inactive).
Turning to GCCUUUGCAGGUAUCAGAATT against LYPLA1, the median seed-adjusted z-score is 0 (inactive).
Take GGACGAUCACUGUUGUGCATT against RBM22: the median seed-adjusted z-score was 0.0259 (inactive).
In the case of GAUACACUUUGUCACCAAATT against FLT3LG, the median seed-adjusted z-score is -0.166 (inactive).
As for CCAUCUCCAGUUGUAUUUUTT against CHKA, the median seed-adjusted z-score is -0.558 (inactive).
Take GGCUUAACCUGGUGAUAAATT against GLUD1: the median seed-adjusted z-score was 0.156 (inactive).
Regarding GUUUCAUCGUAUAUCAAUATT against HSD17B13, the median seed-adjusted z-score was -0.329 (inactive).
Consider CCCUAUGAGUGUCAACAAUTT against ZNF799, for which the median seed-adjusted z-score is -1.02 (active).
In the case of GAAAAUCUAUCAGAACAUUTT against RAB14, the median seed-adjusted z-score is -0.0567 (inactive).
Turning to CCCUCUCAGUACUACGCUATT against ZMYND10, the median seed-adjusted z-score was 0.255 (inactive).
Consider CAUCUGAAGUGGUUAAGCATT against SLC25A26, for which the median seed-adjusted z-score was 0.0213 (inactive).
The result for CCACCUAUAAAGUUCUAAATT against CAPRIN1 reads 1.36 (active).
The result for CUAUAGAUGUGAUCAGUGUTT against ZNF32 reads 0.034 (inactive); that for CAAUGGUACCUAUGACUAUTT against ALG3, -0.446 (inactive); that for GCUUCUCACGAGAUUGAAATT against SCARA3, -0.05 (inactive).
As for CCCUUACUACAACUACAAATT against ZBTB38, the figure is 0.448 (inactive); as for GCUUAUGGAUGGAGACCAATT against RNF34, -0.0857 (inactive).
As to GGUGGUUGCUGUAUAUGGATT against KCTD9, the median seed-adjusted z-score is 1.31 (active).
Take GGCUUGCGCAAGAUCAAUATT against ATRNL1: the median seed-adjusted z-score was -0.142 (inactive).
As to GAUAUUUGAUUGAUGUAGATT against DUSP11, the median seed-adjusted z-score is -0.0184 (inactive).
As to GGGACGAGAUCAACGAGAATT against KIF5A, the median seed-adjusted z-score is -0.348 (inactive).
CAGAGGAACUGACACCAUUTT against ETFA: the median seed-adjusted z-score is -0.0619 (inactive).
Consider GCAUGUCUCUAAUAUUCCUTT against RBM9, for which the median seed-adjusted z-score was 0.895 (inactive).
With GAGAGACUCAAGAACGUGATT against ARCN1, the median seed-adjusted z-score is -1.25 (active).
For GAGUUAACGUAUCAGAACATT against LRRFIP1, the median seed-adjusted z-score is -0.181 (inactive).
AGCUCAACGUGCUGGAUUATT against PIP5KL1: the median seed-adjusted z-score was -0.819 (inactive).
As for CGUGGACUCCCACUUCCAATT against OGG1, the median seed-adjusted z-score was -0.128 (inactive).
For CCCUCGGGAUCACACUUAUTT against MFSD1, the median seed-adjusted z-score was -0.0833 (inactive).
With GGUCCAAAGGGAUCAGGAATT against EMR2, the median seed-adjusted z-score is 0.0569 (inactive).
Take CAAUGAAGACUGAUGUAUUTT against SLC9A2: the median seed-adjusted z-score was -1.02 (active).
In the case of GGCAAGUAGAUAGUACAUUTT against ZNF507, the median seed-adjusted z-score is -0.262 (inactive).
As for UCUACGACGUGGACGGUAATT against RCVRN, the median seed-adjusted z-score was 0.562 (inactive).
As to AGCACAUCUCGGUCCUCCATT against MAPK8IP2, the median seed-adjusted z-score was 0.284 (inactive).
As to AGUAGAACGUGUACGCAGATT against MGST1, the median seed-adjusted z-score was -0.0144 (inactive).
Take GAUCUUGGAUGGAUUGCUATT against OCA2: the median seed-adjusted z-score is 0.457 (inactive).
CCUUUACUACGUGUGCACATT against POLR2I: the median seed-adjusted z-score was -3.27 (active).
As for GAAGGAGAAUGGUAUCACUTT against GPATCH4, the median seed-adjusted z-score is -0.519 (inactive).
Consider GGUGAUCACCAAGAUCAAATT against ADCY3, for which the median seed-adjusted z-score was -0.294 (inactive).
On to CCAUUGGGCUAUGACCUGATT against ACOT4, for which the median seed-adjusted z-score is -0.158 (inactive).
As for GGAAAAGUAUGAACUGAAATT against TREM1, the figure is 0 (inactive); as for GCAGUACUCUGCUACCUGATT against IL22RA1, -1.14 (active); as for GCAUACGAUUUUAAGCGGATT against PTEN, -0.408 (inactive).
Regarding GGAAGAUCGAAAGUGCGAATT against GZMB, the median seed-adjusted z-score was -0.0378 (inactive).
With CAUUCGCCGUUACCUGCCATT against POLR2F, the median seed-adjusted z-score was -3.52 (active).
GGCAAGUUCUCCUUCGACATT against ALDH3B1: the median seed-adjusted z-score was 0.148 (inactive).
Consider CACUAGUUCUAUGACCAUUTT against IMPG1, for which the median seed-adjusted z-score was -0.252 (inactive).
As to GAAGCUUGAUCUAAUUAUATT against ZNF182, the median seed-adjusted z-score is 0 (inactive).
As for GGAAAUUAUGUAGAACCGATT against ALDH7A1, the figure is -0.406 (inactive).
As for GCACUGAUGUAAAUUACUUTT against RAB6C, the median seed-adjusted z-score is -1.08 (active).
The result for GAAUUGACUUCUUGUCUAATT against RAB41 reads -0.534 (inactive); that for GCAUUACAGUCUGAAUUGATT against PTPDC1, -0.191 (inactive).
Consider GGAAAAGGAACGGAAUAAATT against MLN, for which the median seed-adjusted z-score was -0.422 (inactive).
The result for AUAUAUUGCUUGGAGAUGATT against STK16 reads 0.113 (inactive); that for GACCAGAUGUGGACAAUCATT against TAF6, -1.36 (active).
Consider GAGUCACUUCUAAUAAACATT against FOLR2, for which the median seed-adjusted z-score is -0.0835 (inactive).
As for GCAGUAUGCAGAUUGUUCATT against FGL1, the median seed-adjusted z-score is -0.259 (inactive).
As to CCUUGCCUCUAUGAGAUCATT against CHCHD2, the median seed-adjusted z-score was 0.0884 (inactive).
In the case of GAUACAGUCUACGCAGUUATT against ATPAF1, the median seed-adjusted z-score was 0.393 (inactive).
In the case of GAGCGCCUCUAGAAUGUAATT against HMX1, the median seed-adjusted z-score is 1.3 (active).
As for GGCUUUUGCCCUAUCCAUUTT against WNK4, the median seed-adjusted z-score was 0.385 (inactive).
Take GGUAAAGUUUUACAGCAUUTT against MTCH2: the median seed-adjusted z-score is -0.168 (inactive).
In the case of GGUCAAACAAUGUCGCUUUTT against COPB2, the median seed-adjusted z-score is -0.61 (inactive).
Take CGUGUGAUCCAGAGACUUATT against KRT1: the median seed-adjusted z-score was -0.362 (inactive).
In the case of AGACCUACACGGUACGCGUTT against THAP11, the median seed-adjusted z-score is -1.36 (active).
For CCUCAUAUGUGGGACAGAATT against USP3, the median seed-adjusted z-score was -0.176 (inactive).
CGGAAAGUACUUAAACGGATT against PIAS4: the median seed-adjusted z-score was 0.265 (inactive).
As for CCAUCUGCUUUCCCGAGUATT against GNAZ, the figure is -0.604 (inactive); as for CUGCUGUUGUUACUACCCATT against USF1, 0.16 (inactive); as for CAGAUGACUUCAGAACCAATT against KRT33B, 0.04 (inactive).
For GCUUGCAGUUAAUAUCAUUTT against ODC1, the median seed-adjusted z-score was -1.64 (active).
As for GGCUCUCAGAUUGUUGACATT against GABARAPL2, the median seed-adjusted z-score was 0.528 (inactive).
The result for GCUCGUAAACUAGCUAAUATT against RCOR3 reads 0.0446 (inactive).
Regarding GGACAUGUGCGUCUACCGATT against HOXD13, the median seed-adjusted z-score was 0.116 (inactive).
As for GGAAGUACGUUCCAUACAATT against GALNT17, the median seed-adjusted z-score was 0.392 (inactive).
Take AACUCGCAGUGGUUCAAUUTT against TXNDC8: the median seed-adjusted z-score is -0.281 (inactive).
In the case of GCGACCCUGUUAUUCUGUATT against TM9SF1, the median seed-adjusted z-score is 0.14 (inactive).
As for GCAUAAAACUGAAGGUGGATT against PTPRN, the figure is -0.272 (inactive).
For GCAUUGAUCCUCAGAGUAATT against PTPRU, the median seed-adjusted z-score was 0 (inactive).
Take CCCUCAAUCCAGCACAAAATT against LILRA4: the median seed-adjusted z-score was 0.109 (inactive).
On to CGAGUUAGCAAGUUCAGCATT against CTRL, for which the median seed-adjusted z-score is 0.0758 (inactive).
Consider UCACAGACGAGGCAUUUAATT against FTCD, for which the median seed-adjusted z-score is -0.27 (inactive).
GGCCGUAACCUCAACCGUUTT against SNX33: the median seed-adjusted z-score is -0.246 (inactive).
